# The entries come from a sample that favours the strongest signals as a whole.
# B1: Angptl4 (Homo sapiens), Q9BY76 (protein)
# chain: MSGAPTAGAALMLCAATAVLLSAQGGPVQSKSPRFASWDEMNVLAHGLLQLGQGLREHAERTRSQLSALERRLSACGSACQGTEGSTDLPLAPESRVDPEVLHSLQTQLKAQNSRIQQLFHKVAQQQRHLEKQHLRIQHLQSQFGLLDHKHLDHEVAKPARRKRLPEMAQPVDPAHNVSRLHRLPRDCQELFQVGERQSGLFEIQPQGSPPFLVNCKMTSDGGWTVIQRRHDGSVDFNRPWEAYKAGFGDPHGEFWLGLEKVHSITGDRNSRLAVQLRDWDGNAELLQFSVHLGGEDTAYSLQLTAPVAGQLGATTVPPSGLSVPFSTWDQDHDLRRDKNCAKSLSGGWWFGTCSHSNLNGQYFRSIPQQRQKLKKGIFWKTWRGRYYPLQATTMLIQPMAAEAAS
# How the values were obtained:
# Test in all cases: glycan array binding signal (z-score within array); higher = stronger binding
# Conditions in all cases: glycan notation: IUPAC condensed, linker removed
# [1] = molecular target: Fuc(a1-2)Gal(b1-3)GalNAc(b1-3)Gal
# In short: (§1)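 Arrays were curated from the Consortium for Functional Glycomics database, 3228 in total, and kept only where the protein sequence was available. Binding is expressed as a within-array Z-score. This score was averaged across arrays of the same protein sequence at different concentrations or buffers and across linkers, and negative values can be read as non-binding.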
# [2] = molecular target: Fuc(a1-2)Gal(b1-4)GlcNAc(b1-3)Gal(b1-4)GlcNAc(b1-3)Gal(b1-4)GlcNAc
# In short: as §1
# Fuc(a1-2)Gal6S(b1-4)Glc = molecular target: Fuc(a1-2)Gal6S(b1-4)Glc
# In short: as §1
# [3] = molecular target: Fuc(a1-2)[Gal(a1-3)]Gal(b1-4)GlcNAc
# In short: as §1
# Fuc(a1-3)GlcNAc = molecular target: Fuc(a1-3)GlcNAc
# In short: as §1
# [4] = molecular target: Fuc(a1-3)[Gal(b1-4)]GlcNAc6S
# In short: as §1
# [5] = molecular target: Gal(a1-3)Gal(b1-4)[Fuc(a1-3)]GlcNAc
# In short: as §1
# Gal(b1-3)Gal = molecular target: Gal(b1-3)Gal
# In short: as §1
# [6] = molecular target: Gal(b1-3)[Fuc(a1-4)]GlcNAc(b1-3)Gal(b1-4)[Fuc(a1-3)]GlcNAc
# In short: as §1
# [7] = molecular target: Gal(b1-3)[GlcNAc(b1-6)]GalNAc
# In short: as §1
# [8] = molecular target: Gal(b1-4)GlcNAc(b1-3)Gal(b1-4)Glc
# In short: as §1
# [9] = molecular target: Gal(b1-4)GlcNAc(b1-3)Gal(b1-4)[Fuc(a1-3)]GlcNAc(b1-3)Gal(b1-4)[Fuc(a1-3)]GlcNAc
# In short: as §1
# [10] = molecular target: Gal(b1-4)GlcNAc(b1-3)[GlcNAc(b1-6)]Gal(b1-4)GlcNAc
# In short: as §1
# Gal3S(b1-4)Glc = molecular target: Gal3S(b1-4)Glc
# In short: as §1
# GalNAc(b1-3)Gal = molecular target: GalNAc(b1-3)Gal
# In short: as §1
# GalNAc(b1-4)GlcNAc = molecular target: GalNAc(b1-4)GlcNAc
# In short: as §1
# Kdn(a2-3)Gal(b1-3)GlcNAc = molecular target: Kdn(a2-3)Gal(b1-3)GlcNAc
# In short: as §1
# [11] = molecular target: Man(a1-3)[Man(a1-6)]Man(a1-6)[Man(a1-2)Man(a1-3)]Man(b1-4)GlcNAc(b1-4)GlcNAc
# In short: as §1
# [12] = molecular target: Neu5Ac(a2-3)Gal(b1-3)GlcNAc6S
# In short: as §1
# [13] = molecular target: Neu5Ac(a2-3)Gal(b1-3)[Fuc(a1-4)]GlcNAc
# In short: as §1
# [14] = molecular target: Neu5Ac(a2-3)Gal(b1-4)GlcNAc(b1-3)Gal(b1-3)GlcNAc
# In short: as §1
# [15] = molecular target: Neu5Ac(a2-3)Gal6S(b1-4)[Fuc(a1-3)]GlcNAc
# In short: as §1
# Neu5Ac(a2-3)GalNAc = molecular target: Neu5Ac(a2-3)GalNAc
# In short: as §1
# [16] = molecular target: Neu5Ac(a2-6)Gal(b1-4)GlcNAc(b1-2)Man(a1-6)[Gal(b1-4)GlcNAc(b1-2)Man(a1-3)]Man(b1-4)GlcNAc(b1-4)GlcNAc
# In short: as §1
# [17] = molecular target: Neu5Ac(a2-6)Gal(b1-4)GlcNAc(b1-3)Gal(b1-4)[Fuc(a1-3)]GlcNAc(b1-3)Gal(b1-4)[Fuc(a1-3)]GlcNAc
# In short: as §1
# [18] = molecular target: Neu5Ac(a2-8)Neu5Ac(a2-8)Neu5Ac
# In short: as §1
binder,measurement,setting,value
B1,glycan array binding signal (z-score),[1],5.26
same,glycan array binding signal (z-score),[2],0.616
same,glycan array binding signal (z-score),Fuc(a1-2)Gal6S(b1-4)Glc,-0.253
same,glycan array binding signal (z-score),[3],0.087
same,glycan array binding signal (z-score),Fuc(a1-3)GlcNAc,-0.446
same,glycan array binding signal (z-score),[4],-0.527
same,glycan array binding signal (z-score),[5],-0.522
same,glycan array binding signal (z-score),Gal(b1-3)Gal,0.531
same,glycan array binding signal (z-score),[6],-0.192
same,glycan array binding signal (z-score),[7],-0.215
same,glycan array binding signal (z-score),[8],-0.407
same,glycan array binding signal (z-score),[9],3.98
same,glycan array binding signal (z-score),[10],-0.27
same,glycan array binding signal (z-score),Gal3S(b1-4)Glc,-0.052
same,glycan array binding signal (z-score),GalNAc(b1-3)Gal,-0.523
same,glycan array binding signal (z-score),GalNAc(b1-4)GlcNAc,-0.398
same,glycan array binding signal (z-score),Kdn(a2-3)Gal(b1-3)GlcNAc,0.691
same,glycan array binding signal (z-score),[11],5.32
same,glycan array binding signal (z-score),[12],7.07
same,glycan array binding signal (z-score),[13],-0.272
same,glycan array binding signal (z-score),[14],-0.262
same,glycan array binding signal (z-score),[15],-0.53
same,glycan array binding signal (z-score),Neu5Ac(a2-3)GalNAc,-0.954
same,glycan array binding signal (z-score),[16],4.1
same,glycan array binding signal (z-score),[17],0.162
same,glycan array binding signal (z-score),[18],-0.016

# — the supplement of paper PMC8728848
